Experimental data published in PubChem BioAssay AID602295 (Broad Institute, 2012).
The source made the active and inactive calls.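 The calls were made as follows: active = every separate test run called active, meaning the signal drops and a potency is fitted within twice the top valid dose; inconclusive = runs disagree, poor fit, or flat partial inhibition; inactive = all runs inactive, flat, opposite direction or too weak.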

Molecular target: Mitogen-activated protein kinase 3 (Homo sapiens) (UniProt P27361)
Sequence (P27361 whole entry, looked up): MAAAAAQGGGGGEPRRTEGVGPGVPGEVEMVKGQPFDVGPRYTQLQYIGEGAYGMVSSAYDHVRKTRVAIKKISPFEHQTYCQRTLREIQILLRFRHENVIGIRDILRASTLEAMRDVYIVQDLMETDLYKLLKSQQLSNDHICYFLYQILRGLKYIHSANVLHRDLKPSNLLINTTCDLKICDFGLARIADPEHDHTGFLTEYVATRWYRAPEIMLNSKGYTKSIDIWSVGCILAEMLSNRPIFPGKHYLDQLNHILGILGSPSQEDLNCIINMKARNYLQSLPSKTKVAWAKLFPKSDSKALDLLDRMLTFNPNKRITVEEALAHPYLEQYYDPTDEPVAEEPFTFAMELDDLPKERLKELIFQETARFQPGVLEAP
Test: inhibition of MAPK3 kinase activity – biochemical, ADP-Glo luminescence, cherry pick, set 2, selectivity assay for Dyrk1A inhibitor NFAT project, dose response (AID 602295)
Conditions: ERK1 kinase, 120 min; series mostly up to 10 µM

outcome, inactive:
Cc1c(-c2ccnc(NCc3ccc(Cl)cc3)n2)sc(=O)n1C
O=C(CSc1nnnn1-c1ccc(O)cc1)Nc1ccc(N2CCOCC2)c(Cl)c1
Cc1ccc(CNc2ncnc3ccc(-c4ccc5c(c4)OCO5)cc23)o1
Cc1ccsc1CN(C)c1ncnc2ccc(-c3ccoc3)cc12
O=C(COc1ccccc1)Nc1cccc(-c2cn3cccnc3n2)c1
COc1cccc(-c2sc3ccccc3c2-c2ccc(OCCN3CCCC3)cc2)c1
CN(C)S(=O)(=O)c1ccc(NC(=O)c2cc3ccccc3o2)cc1
Cc1ccsc1CN(C)c1ncnc2ccc(-c3ccc(CO)o3)cc12
O=C(Nc1nc2ccc(Cl)cc2s1)C1CCCO1 (stereo not drawn)
O=C(Nc1nc(-c2ccncc2)cs1)c1ccco1
CCCNc1ncnc2ccc(-c3ccc4c(c3)OCO4)cc12
O=[N+]([O-])c1cc(Nc2nccc(-c3ccc4c(c3)OCO4)n2)cc(C(F)(F)F)c1
CCOC(=O)c1ccc2ncc(C(=O)OCC)c(Nc3ccc(N4CCOCC4)cc3)c2c1
Cc1c(-c2ccnc(NCc3cccnc3)n2)sc(=O)n1C
COc1ccc(-c2cc(NCCc3ccncc3)n3ncnc3n2)cc1
c1nc(NCC2CCCO2)c2cc(-c3ccc4c(c3)OCO4)ccc2n1 (stereo not drawn)
COc1cccc(NC(=O)Nc2ccc3c(c2)N(C)C(=O)CS3)c1
Clc1ccccc1-c1ccc2ncnc(NCc3ccc4c(c3)OCO4)c2c1
CCN1CCN(Cc2ccc(NC(=O)c3ccc(C)c(/C=C/c4cnc(Nc5cc(N6CCNCC6)nc(C)n5)cn4)c3)cc2C(F)(F)F)CC1
NC(=O)c1c(NC(=O)c2ccc(N3C(=O)CCC3=O)cc2)sc2c1CCCC2
CCN1CCN(Cc2ccc(NC(=O)c3ccc(C)c(NC(=O)N4CCNC4=O)c3)cc2C(F)(F)F)CC1
CN(C)S(=O)(=O)c1ccc(Cl)c(C(=O)Nc2cccc3ncccc23)c1
COc1ccc(-c2[nH]ncc2-c2ccc3c(c2)OCCO3)c(O)c1
Cc1nc(NC(=O)c2ccccc2)sc1-c1csc(N)n1
Cc1ccsc1CNc1ncnc2ccc(-c3ccc4c(c3)OCO4)cc12
c1cc(-c2ccc3c(c2)OCO3)nc(Nc2ccc3c(c2)OCO3)n1
O=C(O)COc1ccc(/C=C/c2nc3ccc([N+](=O)[O-])cc3s2)cc1
Cc1ccc(CN(C)c2ncnc3ccc(-c4ccc5c(c4)OCO5)cc23)o1
COc1cccc(Nc2ncnc3sc(C)cc23)c1
Cc1cc(NCCCn2ccnc2)n2ncc(-c3ccc(Cl)cc3)c2n1
O=C(Nc1nc2c(s1)CCCC2)c1ccc(N2C(=O)CCC2=O)cc1
Cc1nc(NC(=O)c2ccccc2)sc1-c1csc(NCc2ccco2)n1
COc1ccc2c(c1)CCc1c-2n[nH]c1C(=O)O
